Results taken from PubChem BioAssay (Tox21).
“And” between values parts separate entries of the source, which are not always exact repeats. Equal entries are not always repeated. The source holds several records for some structures; these can differ, active in one and inactive in another. The source made the active and inactive calls. Unless noted, calls come from the whole dose curve; as a rule, active = well fitted curve in the direction sought with a large enough effect in the repeat runs; inconclusive = weak or mixed curves; inactive = no such curve, though single readings can be large; an effect the other way counts as inactive or inconclusive.

Key:
[1] = qHTS assay to identify small molecule antagonists of the thyroid receptor (TR) signaling pathway - cell viability counter screen (AID 743064); note: nearly all actives have a fitted effect of over 50% in size; note: potency is the fitted concentration of half-maximal effect
Summary of the method: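 In-well cytotoxicity read by CellTiter-Fluor (30 min, 37 C) following 23.5 h exposure of GH3 cells bearing a TRE-luciferase sensor. Compounds were added alongside 1 nM (final) T3 to drive TR transactivation.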

[2] = qHTS assay to identify small molecule antagonists of the thyroid receptor (TR) signaling pathway (AID 743065); note: nearly all actives have a fitted effect of over 55% in size; note: potency is the fitted concentration of half-maximal effect
Summary of the method: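 GH3.TRE-Luc rat pituitary cells (two TREs driving luciferase) were dosed with compound, then stimulated with 1 nM T3 (final) for 23.5 h at 37 C. ONE-Glo luminescence was the read-out, with CellTiter-Fluor fluorescence as the cytotoxicity counter-screen.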

[3] = tested on: thyroid hormone receptor (rat, GH3 cells); assay: qHTS assay to identify small molecule agonists of the thyroid receptor (TR) signaling pathway (AID 743066; calls by dose curve)
[4] = biological target: Estrogen receptor (Homo sapiens) (UniProt P03372); assay: qHTS assay to identify small molecule antagonists of the estrogen receptor alpha (ER-alpha) signaling pathway (AID 743069; active = well fitted curve in the direction sought with a large enough effect in the signal ratio in the repeat runs, not every such curve was filed as active; inconclusive = weak or mixed curves, or effect the other way; inactive = no such curve, though single readings can be large or run the other way; the % refers to the signal ratio; note: potency is the fitted concentration of half-maximal effect)
Chain of Estrogen receptor (Homo sapiens) (P03372 whole entry, looked up): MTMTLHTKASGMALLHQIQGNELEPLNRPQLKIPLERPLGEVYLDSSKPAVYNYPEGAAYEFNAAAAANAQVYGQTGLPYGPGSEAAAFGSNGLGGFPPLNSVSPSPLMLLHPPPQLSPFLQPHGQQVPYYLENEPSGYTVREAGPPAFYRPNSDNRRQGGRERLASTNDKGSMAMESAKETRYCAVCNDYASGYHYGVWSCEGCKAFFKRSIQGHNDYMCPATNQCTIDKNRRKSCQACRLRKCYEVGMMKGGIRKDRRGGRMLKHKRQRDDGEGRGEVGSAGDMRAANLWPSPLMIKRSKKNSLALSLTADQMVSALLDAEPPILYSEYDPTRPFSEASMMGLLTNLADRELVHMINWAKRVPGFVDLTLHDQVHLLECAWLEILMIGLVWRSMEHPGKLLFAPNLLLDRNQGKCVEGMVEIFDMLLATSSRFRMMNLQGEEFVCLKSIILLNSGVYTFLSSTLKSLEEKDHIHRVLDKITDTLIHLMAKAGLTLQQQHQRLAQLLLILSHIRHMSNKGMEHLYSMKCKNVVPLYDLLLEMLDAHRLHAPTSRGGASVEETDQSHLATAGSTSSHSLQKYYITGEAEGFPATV
Summary of the method: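 In this cell-based reporter format, GripTite HEK293 cells harbouring ER-alpha-UAS-bla were grown overnight with 2% charcoal-stripped FBS, dosed with DMSO-dissolved compounds, then challenged with 17beta-estradiol. After 18 hr at 37C, beta-lactamase activity was detected by FRET fluorescence.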

[5] = qHTS assay to identify small molecule antagonists of the estrogen receptor alpha (ER-alpha) signaling pathway - cell viability counter screen (AID 743074; calls by dose curve; note: nearly all actives have a fitted effect of over 45% in size; note: potency is the fitted concentration of half-maximal effect)
[6] = biological target: Estrogen receptor (Homo sapiens) (UniProt P03372); assay: qHTS assay to identify small molecule agonists of the estrogen receptor alpha (ER-alpha) signaling pathway (AID 743075; calls by dose curve; note: potency is the fitted concentration of half-maximal effect)
[7] = biological target: Estrogen receptor (Homo sapiens) (UniProt P03372); assay: qHTS assay to identify small molecule agonists of the estrogen receptor alpha (ER-alpha) signaling pathway using the BG1 cell line (AID 743079); settings: BG1Luc4E2 cells, ERE-luciferase agonist, 22 h; activation: at 70.3 µM (top of the series); note: nearly all actives have a fitted effect of over 20% in size; note: potency is the fitted concentration of half-maximal effect
[8] = qHTS assay to identify small molecule antagonists of the estrogen receptor alpha (ER-alpha) signaling pathway using the BG1 cell line (AID 743080; calls by dose curve;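 note: BG1 cells stimulated with 17beta-estradiol alongside compound; nearly all actives have a fitted effect of over 25% in size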; note: potency is the fitted concentration of half-maximal effect); settings: BG1Luc4E2 ERE-luciferase antagonist mode, luminescence; activity change, negative = inhibition: at 70.3 µM (top of the series)
Summary of the method: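 Luminescence from a 4×ERE-luciferase reporter in BG1-Luc-4E2 cells served as read-out. Cells, pre-cultured 5 days in stripped-serum phenol-red-free medium, were exposed to compound with 17beta-estradiol co-stimulation for 21.5 h at 37 C.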

[9] = qHTS assay to identify small molecule antagonists of the estrogen receptor alpha (ER-alpha) signaling pathway using the BG1 cell line - cell viability counter screen (AID 743081);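 note: compound given together with 17beta-estradiol as the ER stimulus; nearly all actives have a fitted effect of over 45% in size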; note: potency is the fitted concentration of half-maximal effect
Aromatase (Homo sapiens) = Aromatase (Homo sapiens) (UniProt P11511); assay: qHTS assay to identify aromatase inhibitors (AID 743083); note: nearly all actives have a fitted effect of over 55% in size; note: potency is the fitted concentration of half-maximal effect
Chain of Aromatase (Homo sapiens) (P11511 whole entry, looked up): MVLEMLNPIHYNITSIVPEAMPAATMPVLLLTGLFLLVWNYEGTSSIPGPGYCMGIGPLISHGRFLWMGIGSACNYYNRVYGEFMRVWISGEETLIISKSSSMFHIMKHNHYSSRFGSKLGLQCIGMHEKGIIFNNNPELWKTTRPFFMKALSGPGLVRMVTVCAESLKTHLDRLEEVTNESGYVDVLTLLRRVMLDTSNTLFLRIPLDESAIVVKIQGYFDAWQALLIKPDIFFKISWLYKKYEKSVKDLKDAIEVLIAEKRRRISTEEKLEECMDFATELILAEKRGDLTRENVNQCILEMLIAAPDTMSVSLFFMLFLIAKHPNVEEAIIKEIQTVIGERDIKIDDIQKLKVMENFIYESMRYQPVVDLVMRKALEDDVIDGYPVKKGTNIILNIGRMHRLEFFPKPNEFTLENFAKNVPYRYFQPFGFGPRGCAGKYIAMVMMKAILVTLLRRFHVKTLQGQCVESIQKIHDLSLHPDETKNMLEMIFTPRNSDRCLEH

Measured: Potency

COC(=O)CC#N
inactive: all assays above

CC(C)=C1CC[C@@H](C)CC1=O
not listed: [7] | [8]
inactive: all other assays above

COC(=O)CC(C)CCC=C(C)C (stereo not drawn)
inactive: all assays above

CCCCCCCC/C=C/CCCOC(C)=O
inactive: all assays above

CCOC(=O)N1CCC(=C2c3ccc(Cl)cc3CCc3cccnc32)CC1
inactive and 61.1 µM (active): [8]
active: [1] 26.6 µM and 27.3 µM | [2] 11.9 µM and 9.69 µM | [4] 26.8 µM [inconclusive]
inactive: [3] | [5] | [6] | [9]

CCCSS/C(CCO)=C(\C)N(C=O)Cc1cnc(C)nc1N
active: [1] 26.6 µM | [2] 23.7 µM | Aromatase (Homo sapiens) 26.6 µM
inactive: all other assays above

NC(=O)c1ccccc1N
inactive: all assays above

CCCC(CC)CCCCCCCN (stereo not drawn)
inactive: all assays above

Nc1cc(Cl)c([N+](=O)[O-])cc1O
active: [1] 60.6 µM
not listed: [9]
inactive: all other assays above

Cc1cn[nH]c1
inactive: all assays above

CC1CCCNC1 (stereo not drawn)
inactive: all assays above

O=C(O)Cc1ccc(OCCNC[C@H](O)c2ccccc2)cc1
inactive: all assays above

C(=C/c1ccccc1)/c1ccccc1
inactive: all assays above

CC(COC(=O)c1ccccc1)OC(=O)c1ccccc1 (stereo not drawn)
not listed: [7]
inactive: all other assays above

O=C(O)c1cccc(Cl)n1
inactive: all assays above

CC(C)N=C(N)/N=C(\N)Nc1ccc(Cl)cc1
active: [2] 2.54 µM
inactive: all other assays above

CCc1cccc(C)c1
inactive: all assays above

CCCCCCCOC(=O)c1ccc(O)cc1
inactive: [3] | [5] | [9]
active: [1] 61.1 µM | [2] 61.1 µM | [4] 54.9 µM [inhibitor] | [6] 55 µM [inconclusive] and 54.9 µM [inconclusive] | [7] 15.4 µM and 19.3 µM | Aromatase (Homo sapiens) 43.3 µM

O=S(=O)(O)CCCN1CCOCC1
inactive: all assays above

CCN=c1cc2oc3cc(NCC)c(C)cc3c(-c3ccccc3C(=O)OCC)c-2cc1C
active: [1] 1.08 µM and 1.22 µM | [2] 609 nM and 1.09 µM | [4] 48.8 nM [inconclusive] and 155 nM [inconclusive] | [5] 24.5 µM and 21.9 µM | [8] 172 nM and 217 nM | [9] 3.84 µM and 5.45 µM | Aromatase (Homo sapiens) 193 nM and 137 nM
inactive: [3] | [6]

CNCC[C@H](Oc1cccc2ccccc12)c1cccs1
active: [1] 7.5 µM | [2] 7.5 µM

CCOC(=O)[C@@](C)(N)Cc1ccc(O)c(O)c1
inactive: all assays above

Cn1cnc2ncnc(N)c21
inactive: all assays above

CCc1ccc(O)c(C(C)(C)C)c1
active: [1] 54.5 µM | [2] 61.1 µM | [7] 27.3 µM | Aromatase (Homo sapiens) 68.6 µM
not listed: [6]
inactive: all other assays above

CCCCOC(=O)C(C)CC (stereo not drawn)
inactive: all assays above

c1ccc(Sc2ccccc2)cc1
inactive: all assays above

C[Si](C)(C)Cl
inactive: all assays above

COC(=O)C1=C(C)NC(C)=C(C(=O)OCCCN2CCC(c3ccccc3)(c3ccccc3)CC2)C1c1cccc([N+](=O)[O-])c1 (stereo not drawn)
active: [1] 11.9 µM | [2] 7.5 µM

CCN(CC)CCOC(=O)C1(C2CCCCC2)CCCCC1
active: [1] 26.6 µM | [2] 23.7 µM | Aromatase (Homo sapiens) 29.8 µM
inactive: all other assays above

CC1=C(/C=C/C(C)=C/C=C/C(C)=C\C=O)C(C)(C)CCC1
inactive: [3]
active: [1] 25.8 µM | [2] 29 µM

NCCCCCCNCCCCCCN
inactive: all assays above

O=Nc1ccc(NO)cc1
inactive: all assays above

CCC(=O)OCCc1ccccc1
not listed: Aromatase (Homo sapiens)
inactive: all other assays above

O=Cc1ccc(F)cc1
inactive: all assays above

ClC/C=C\CCl
inactive: all assays above

CC(CN(C)C)CN1c2ccccc2CCc2ccccc21 (stereo not drawn)
active: [1] 4.52 µM | [2] 11.4 µM
not listed: [9] | Aromatase (Homo sapiens)
inactive: all other assays above

CCCCCCCCCCCCN(CCO)CCO
inactive: [3] | [6]
active: [1] 17.2 µM | [2] 15.3 µM | [5] 48.8 µM | [8] 68.3 µM | Aromatase (Homo sapiens) 30.5 µM

C=CC(=O)OCCOCC(CC)(COCCOC(=O)C=C)COCCOC(=O)C=C
inactive: [1] | [2] | [3] | [5]
active: Aromatase (Homo sapiens) 10.1 µM

CC1(C)C(=O)N(Br)C(=O)N1Br
inactive: [1] | [2] | [3] | [5] | [9] | Aromatase (Homo sapiens)

O=C(O)CCn1c2c(c3ccccc31)C[C@H](NS(=O)(=O)c1ccc(F)cc1)CC2
inactive: [1] | [2] | [3] | [5] | Aromatase (Homo sapiens)
